PubChem BioAssay (NCI)
This is part of a sample that, as a whole, favours compounds with a hit. Of some 83,000 tested, about 20% had one in any assay.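 Cell lines were cultured in 96-well plates, exposed to a single compound concentration, and assessed for percent growth 48 hours later.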 Unmarked numbers belong to inactive results. The source made the active and inactive calls. How the source made its calls: active means growth percent below 10; inactive means the rest.

Columns and labels:
Assay in all cases: NCI-60 one-dose screen, 48 h (100 = growth as untreated, 0 = no growth, -100 = all killed)
NCI-H23 lung = details: 10 µM unless noted
NCI-H322M lung = details: 10 µM unless noted
HOP-62 NSCLC = details: 10 µM unless noted
NCI-H460 lung = details: 10 µM unless noted
HOP-92 NSCLC = details: 10 µM unless noted
NCI-H522 lung = details: 10 µM
A549/ATCC NSCLC = details: 10 µM unless noted
786-0 renal = details: 10 µM unless noted
DU-145 prostate = details: 10 µM unless noted
K-562 leukemia = details: 10 µM unless noted
MALME-3M melanoma = details: 10 µM unless noted
MDA-MB-231 breast = details: 10 µM unless noted
RXF 393 renal = details: 10 µM unless noted
SF-268 CNS = details: 10 µM unless noted
SF-295 CNS = details: 10 µM unless noted
SF-539 CNS = details: 10 µM unless noted
UACC-257 melanoma = details: 10 µM unless noted
M14 melanoma = details: 10 µM unless noted

SMILES | growth (NCI-H23 lung) | growth (NCI-H322M lung) | growth (HOP-62 NSCLC) | growth (NCI-H460 lung) | growth (HOP-92 NSCLC) [%] | growth (NCI-H522 lung) | growth (A549/ATCC NSCLC) | growth (786-0 renal) | growth (DU-145 prostate) | growth (K-562 leukemia) | growth (MALME-3M melanoma) | growth (MDA-MB-231 breast) | growth (RXF 393 renal) | growth (SF-268 CNS) | growth (SF-295 CNS) | growth (SF-539 CNS) | growth (UACC-257 melanoma) | growth (M14 melanoma)
CC(=O)OC[C@]1(C)C=C2C(=O)[C@](C)(O)C3(CC3)C(C)=C2[C@H]1OC(C)=O | 75% | 98.5% | 53.7% | 95.1% | 122 | 71.1% | 100% | 87.8% | 16.7% | 93.1% | 111% | 93.2% | 3.69% (active) | 69.4% | 83% | 95.2% | 106% | 88.2%
CCCCCCCC/C=C\CCCCCCCCOc1cccc(CC(=O)NCC[N+](C)(C)C)c1 | 83.1% | 102% | 62.9% | 57.9% | 74.2 | 80.8% | 90.9% | 80.8% | 94.4% | 85.5% | 90.1% | 87.3% | 13.8% | 71.5% | 87.1% | 92.2% | 103% | 75.3%
O=C(NCc1ccc(F)cc1)C1CN(c2ccc(Cl)cc2)N(c2ccc(Cl)cc2)C1=O (centres undefined) | 78.8% | 93.1% | 60.5% | 48% | 91.1 | 52.5% | 48.8% | 79.1% | 85.3% | 23.3% | 60% | 84.3% | 65.5% | 65% | 42.5% | 87.6% | 76.3% | 
O=C1CCC(N2C(=O)c3cccc(NCCOCCOCCNC(=O)c4cc5c(o4)C(=O)c4ccccc4C5=O)c3C2=O)C(=O)N1 (centres undefined) | -53.9% (active) | -76.6% (active) | -58.2% (active) | -81.3% (active) | 60.4 | -55% (active) | -30.2% (active) | 17.8% | -97.8% (active) | 8.5% (active) | -95.2% (active) | -2.36% (active) | -39.5% (active) | -12.2% (active) | -93.9% (active) | -95.2% (active) | -82.5% (active) | -66.4% (active)
Cc1cccc2c(=O)c3c(sc12)c(NCCNCCO)nc1ccccc13 | 55.3% | 37.7% | 22.6% | 9.95% (active) | 33.1 | 29.1% | 37.7% | 52.9% | 27.3% | -65.7% (active) | -42.2% (active) | -15.3% (active) | 38.1% | 56.6% | 65% | 50.6% | 77.8% | -56.4% (active)
O=C1N/C(=C\c2ccccc2)c2ncccc21 | 95% | 95.8% | 100% | 113% | 94.9 | 86.9% | 106% | 98.7% | 106% | 90.7% | 95.2% | 94.3% | 127% | 98.6% | 107% | 101% | 100% | 98.5%
CCN1CCN(c2nc3ccccc3c3c(=O)c4cc(F)ccc4sc23)CC1 | 85.6% | 81.2% | 73.2% | 38.5% | 40.2 | 76.7% | 58.4% | 60.6% | 66.4% | 10.2% | 90.9% | 51.8% | 47.3% | 53.7% | 93.2% | 86% | 78.7% | 
Cc1ccc(NS(=O)(=O)c2ccc(-c3cnc(C4CC4)o3)cc2)cc1 | 58.8% | 69% | 36.4% | 7.82% (active) | 57 | 9.2% (active) | 40.2% | 50.8% | 49.7% | 14.6% | 47.9% | 44.7% | 26.5% | 50.1% | 19.9% | 26.7% | 55.1% | 9.71% (active)
Cc1ccccc1-c1cc(-c2ccc(Br)s2)[nH]c(=O)c1C#N | 96.8% | 97.9% | 104% | 106% | 77.9 | 93.4% | 107% | 97.6% | 110% | 90.3% | 88.9% | 100% | 106% | 104% | 95.1% | 112% | 104% | 93.6%
C[C@]1(CO)C[C@@H](O)C[C@]2(C)[C@@H]1CC[C@@]13C[C@@H]4[C@@H](C[C@H]12)[C@]4(C)C3 | 108% | 103% | 101% | 104% | 103 | 101% | 102% | 104% | 111% | 101% | 94.4% | 98% | 119% | 100% | 104% | 99.4% | 106% | 94.8%
O=C1c2ccccc2-c2cn(Cc3ccccc3)c3cccc(c23)C1c1cccnc1 (centres undefined) | 45.5% | 54% | 36% | 23.2% | 76.8 | -12.4% (active) | 42.2% | 52.2% | 60.7% | 26.8% | 38.9% | 52.4% | 57.9% | 58% | 25.9% | 54.7% | 55% | 48.4%
CCCCCCCCCCCCCCn1c2ccccc2c2c3c(c4c5cc(OC)ccc5oc4c21)C(=O)NC3=O | 103% | 106% | 117% | 100% | 106 | 98% | 103% | 103% | 111% | 111% | 115% | 111% | 122% | 99.8% | 104% | 97% | 102% | 101%
Nc1cc2[nH]c(=O)c3ccccc3c2cc1Br | 70.5% | 86% | 68.9% | 67.3% | 58.4 | 90% | 84.5% | 104% | 77% | 95% | 102% | 53.2% | 85.4% | 86.3% | 95.6% | 74.6% | 109% | 83.3%
CCCCCCCC/C=C\CCCCCCCCOc1cccc(CC(=O)NCC[N+]2(C)CCOCC2)c1 | 90.4% | 101% | 66.3% | 67% | 86.4 | 77% | 90.6% | 94.9% | 93.6% | 73.4% | 93.3% | 87.2% | 6.07% (active) | 70.2% | 89.1% | 96.2% | 93.6% | 87%
O=C(c1cnn2c1NC(c1ccc(F)cc1)C2)N1CCCCC1 (centres undefined) | 105% | 112% | 92.1% | 105% | 97 | 93.3% | 98.2% | 106% | 103% | 103% | 97.7% | 106% | 111% | 96.7% | 103% | 97.8% | 96.3% | 101%
COc1cc(/C=N/NC(=O)c2cnn3c2NC(c2ccccc2)C3)ccc1OC1CCCC1 (centres undefined) | 50% | 32.9% | 35.1% | 2.88% (active) | 45.7 | 11.7% | 40.6% | 9.01% (active) | 26.5% | 18.7% | 40.1% | 52.7% | -27.9% (active) | 36.9% | 6.52% (active) | -15.6% (active) | 43.4% | 22.8%
Cc1ccc(S(=O)(=O)N2CCc3ccc(O)c4c3C2Cc2ccc3c(c2-4)OCO3)cc1 (centres undefined) | 26.5% | 53.2% | 33.8% | 8.45% (active) | 29.1 | -19.8% (active) | 18.1% | 12.6% | 10.3% | 15.1% | 61.8% | 6.15% (active) | 0.195% (active) | 37.2% | 14.3% | 3.96% (active) | 45.6% | 5.43% (active)
